Screening results deposited in PubChem BioAssay by National Center for Advancing Translational Sciences (NCATS).
Most compounds without a hit are left out; they make up all but 2.2% or so of the library.
Abeta yeast res – restores growth of yeast expressing A-beta42 peptide | yeast expressing A-beta42, growth rescue, OD600, 48 h; response scale: 0% DMSO, 100% iron-clioquinol control | Potency, µM (titrated, usually from 46.1 µM), most hits filed as activators | 0.063% of 410,000 active | AID 1347071; further: nearly all actives have a fitted effect of over 55% in size
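Yeast growth medium received pinned compounds, then yeast cells expressing toxic A-beta were added; plates incubated at 30 C for 48 hr. Growth read as absorbance at 600 nm, normalized to DMSO and equimolar FeCl3 plus clioquinol controls.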
TDP43 rescue – TDP-43 toxicity inhibition in yeast | TDP-43 expressing yeast growth rescue, BacTiter-Glo, 24 h | AID 652104 | 1.8% of 410,000 active | Potency, µM (doses to about 46.1 µM), for the others: at the highest dose growth rescue (activation), hits mostly activators; further: % of control where 0% means no effect; nearly all actives have a fitted effect of over 50% in size
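In this qHTS, compounds that restore growth of yeast expressing TDP-43 appear as activators. Cells (OD600=0.02, galactose medium, raffinose-pregrown) are incubated with compound 24 hr at 30 deg C and growth is quantified by BacTiter-Glo.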
FUS suppressor – suppressors of FUS proteinopathy in yeast; S. cerevisiae FUS-expressing, growth rescue, OD600, 24 h; 0.24% of 390,000 active; Potency, µM (highest dose often 76.6 µM), usual class: activators;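 further: plate controls were DMSO vehicle for no effect and reference control for full effect; nearly all actives have a fitted effect of over 55% in size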
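Read-out: OD at 600 nm after 24hr at 30C, reporting rescue of FUS-induced yeast toxicity. Cells at OD 0.005 in galactose (2%) minimal medium; compounds tested in a dilution series; CP55940 titration from 92uM final as control.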
ERG Ets-DNA blk – inhibitors of human ERG Ets domain-DNA interaction | P11308 | fluorescence polarization, His-ERG Ets domain / labelled DNA | Potency, µM (series often up to 76.9 µM), for the others: top-dose FP activity, negative = inhibition, most hits filed as inhibitors | 0.028% of 370,000 active; active means well fitted inhibition curve with a large enough effect in the polarisation, with a control signal flat; inconclusive means small, poorly fitted or top-dose-only effect, or effect the other way, or a change in a side signal; inactive means no such curve, though single readings can be large or run the other way; the % refers to the polarisation;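 further: polarization taken with two DNA probes labelled with fluorescein and Texas red; % of control where 0% means no effect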
Target sequence (P11308 whole entry, looked up, the tested form may be a part): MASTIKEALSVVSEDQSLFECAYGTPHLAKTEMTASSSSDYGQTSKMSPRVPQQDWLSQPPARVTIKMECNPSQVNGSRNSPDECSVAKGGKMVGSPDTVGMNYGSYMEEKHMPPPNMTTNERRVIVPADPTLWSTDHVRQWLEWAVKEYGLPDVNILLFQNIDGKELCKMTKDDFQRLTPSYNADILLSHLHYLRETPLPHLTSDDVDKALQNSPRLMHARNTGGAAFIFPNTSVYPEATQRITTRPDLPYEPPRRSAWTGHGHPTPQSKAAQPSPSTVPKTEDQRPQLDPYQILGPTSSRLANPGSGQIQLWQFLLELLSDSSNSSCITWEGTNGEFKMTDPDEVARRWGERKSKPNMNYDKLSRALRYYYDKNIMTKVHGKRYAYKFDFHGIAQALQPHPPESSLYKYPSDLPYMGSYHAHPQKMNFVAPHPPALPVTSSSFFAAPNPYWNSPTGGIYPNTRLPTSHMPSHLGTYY
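His-tagged ERG Ets domain (1 uM in the protein solution; 300mM KCl, 50mM Tris-HCl, 1mM EDTA, 1mM DTT, pH 7.5) received compound, then a probe mix of 5 nM fluorescein-DNA and 100nM Texas-615-DNA. Fluorescence polarization was read for both dyes.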
Mito fusion act – mitochondrial division inhibition or fusion activation. Potency, µM (doses to about 46.1 µM), for the others: at the highest dose growth rescue (activation), most hits filed as activators. 0.23% of 320,000 active. S. cerevisiae fusion-defective mutant growth rescue, CellTiterGlo 48 h; further: % of control where 0% means no effect; nearly all actives have a fitted effect of over 45% in size
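S. cerevisiae fusion-defective temperature-sensitive mutants (e.g. fzo1-1, mgm1-5) grown 48 h at 37C in YPEG (ethanol/glycerol non-fermentable) medium with 23 nl compound per well; growth rescue read as CellTiterGlo luminescence.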
aSyn rescue – rescues yeast growth from alpha-synuclein toxicity; 0.14% of 370,000 active; Yeast expressing alpha-synuclein, growth rescue, BacTiter-Glo, 24 h; Potency, µM (series often up to 46.1 µM), for the others: top-dose growth rescue (activation), actives largely listed as activators; further: % of control where 0% means no effect; nearly all actives have a fitted effect of over 65% in size
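Screening used galactose-induced yeast with toxic alpha-synuclein levels, exposed to compound for 24 hr at 30 deg C. Cell growth, read with BacTiter-Glo luminescence, gave the measured signal.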
Active calls of the source: *; [ ] = remark or other dose. Unless noted, the call rests on the fitted dose curve; in most records, active means well fitted curve in the direction sought with a large enough effect; inconclusive means small, poorly fitted or top-dose-only effect, or another doubt; inactive means no such curve, though single readings can be large; an effect the other way counts as inactive or inconclusive. Potency means the concentration at half of the fitted maximal effect.

For CCOC(=O)c1cc(-c2ccc(F)cc2)n(CCC(=O)Nc2nc3cc(C)c(C)cc3s2)c1C the results were Abeta yeast res inactive, TDP43 rescue 0%, FUS suppressor inactive and ERG Ets-DNA blk 2%.
For CCOc1ccccc1/C=C/c1onc(C)c1S(=O)(=O)N1CCC(C(=O)N2CCCCC2)CC1 the results were Abeta yeast res inactive, TDP43 rescue 5%, FUS suppressor inactive and ERG Ets-DNA blk -1%.
`CCCCOC(=O)CCN1C(=O)/C(=C/c2ccccc2)SC1=S` gave FUS suppressor inactive.
O=[N+]([O-])c1cc(Br)c(Nc2ccccc2)c([N+](=O)[O-])c1 was read as Abeta yeast res inactive, TDP43 rescue 3.5µM*, FUS suppressor inactive, ERG Ets-DNA blk -7%, Mito fusion act -75% and aSyn rescue 6%.
Screening CC(C)Oc1ccc(CNC(=O)C2CCN(C(=O)N3CC(C)Oc4ccccc43)CC2)cc1 (centres undefined) returned Abeta yeast res inactive, TDP43 rescue 3%, FUS suppressor inactive and ERG Ets-DNA blk 0%.
Cc1cccc(Nc2nc(N)c([N+](=O)[O-])c(NCc3ccco3)n2)c1 was read as Abeta yeast res inactive, TDP43 rescue 14µM*, FUS suppressor inconclusive, ERG Ets-DNA blk -6%, Mito fusion act inconclusive and aSyn rescue 3%.
For Cc1[nH]c2ccccc2c1/C=N/NC(=O)c1cccc([N+](=O)[O-])c1 the results were Abeta yeast res inactive, TDP43 rescue 0%, FUS suppressor inactive, ERG Ets-DNA blk 8%, Mito fusion act -5% and aSyn rescue -2%.
For COc1ccc([C@H]2CC(=O)C=C(c3ccc(C)cc3)C2)cc1OC the results were Abeta yeast res inactive, TDP43 rescue 13µM*, FUS suppressor inactive, ERG Ets-DNA blk -5%, Mito fusion act 17% and aSyn rescue 4%.
`O=C(NCCC1=CCCCC1)NC12CC3CC(CC(C3)C1)C2` gave Abeta yeast res inactive, TDP43 rescue 16µM*, FUS suppressor inactive, ERG Ets-DNA blk 8%, Mito fusion act 8% and aSyn rescue -12%.
CC(C)c1ccc(C(=O)N2CCCC(c3cc(C(=O)Nc4ccccc4Cl)no3)C2)cc1 (centres undefined) was read as Abeta yeast res inactive, TDP43 rescue -3%, FUS suppressor inactive and aSyn rescue 23%.
`COc1ccc(CNC(=O)CCc2c(C)c3cc4c(C)c(C)oc4cc3oc2=O)cc1` gave Abeta yeast res inactive, TDP43 rescue -16%, FUS suppressor inactive and ERG Ets-DNA blk -1%.
`O=C(NCCCc1ccccc1)[C@H](Cc1c[nH]c2ccccc12)NC1(C(=O)NCCc2c[nH]c3ccccc23)CCOCC1` gave FUS suppressor 22µM*.
For Nc1nn(-c2ccccc2)c(N)c1N=Nc1ccccc1 the results were Abeta yeast res inactive, TDP43 rescue inconclusive, ERG Ets-DNA blk -2%, Mito fusion act 5% and aSyn rescue -13%.
Screening COc1ccc([C@H]2CC(=O)C=C(c3cc(C)ccc3OC)C2)cc1 returned Abeta yeast res inactive, TDP43 rescue inconclusive, FUS suppressor inactive, ERG Ets-DNA blk -16%, Mito fusion act 29% and aSyn rescue 8%.
O=C(O)CCCCCn1c(SCC(=O)c2ccc(O)c(O)c2)nc2ccsc2c1=O was read as Abeta yeast res inactive, TDP43 rescue 5%, ERG Ets-DNA blk 8%, Mito fusion act -4% and aSyn rescue -1%.
Screening O=C(O)c1cc2ccccc2c(Cc2c(O)c(C(=O)O)cc3ccccc23)c1O returned aSyn rescue 17%.
For O=C(C1CCN(S(=O)(=O)Cc2ccccc2)CC1)N1CCN(c2ccc(F)cc2)CC1 the results were Abeta yeast res inactive, TDP43 rescue 22µM*, FUS suppressor inactive and ERG Ets-DNA blk -4%.
`Cc1oc(-c2ccccc2F)nc1CSCC(=O)N1CCN(c2ccccc2)CC1` gave Abeta yeast res inactive, TDP43 rescue 32µM*, FUS suppressor inactive and ERG Ets-DNA blk -6%.
`Cn1c(CNc2ccccc2F)nc2ccccc21` gave FUS suppressor inactive.
Screening Nc1c(N)c2ccccc2oc1=O returned Abeta yeast res inactive, TDP43 rescue -2%, FUS suppressor inactive, Mito fusion act -4% and aSyn rescue 1%.
`Cc1nc(COc2ccccc2Cl)sc1-c1ccnc(N)n1` gave Abeta yeast res inactive, TDP43 rescue 11µM*, FUS suppressor inactive, ERG Ets-DNA blk -4%, Mito fusion act 4% and aSyn rescue 13%.
COC(=O)N1C(=O)[C@](c2ccc(Cl)cc2)(C(C)C)N1C(=O)OC was read as Abeta yeast res inactive, TDP43 rescue 35µM*, FUS suppressor inactive, ERG Ets-DNA blk 4%, Mito fusion act -1% and aSyn rescue 6%.
O=C(CC1N=C2c3ccccc3N=C(SCc3cccc(Cl)c3)N2C1=O)NCCc1ccccc1 (centres undefined) was read as Abeta yeast res inactive, TDP43 rescue inconclusive, FUS suppressor inconclusive and ERG Ets-DNA blk 3%.
Screening CC(C)NC(=O)NC(=O)COC(=O)c1ccc(OC(F)(F)F)cc1 returned Abeta yeast res 10µM*, TDP43 rescue inconclusive, ERG Ets-DNA blk -9%, Mito fusion act -12% and aSyn rescue 6%.
For CCO[C@@H]1OC(C(=O)Nc2ccccc2)=C[C@H](c2ccc(C(F)(F)F)cc2)[C@H]1CCCO the results were Abeta yeast res inconclusive, TDP43 rescue 13µM*, FUS suppressor inconclusive, ERG Ets-DNA blk -1%, Mito fusion act 7% and aSyn rescue 0%.
For O=C(Nc1cc(-c2nc3ccccc3o2)ccc1Cl)c1ccc(N2CCCCC2)c([N+](=O)[O-])c1 the results were Abeta yeast res inactive, TDP43 rescue 21%, FUS suppressor inactive and ERG Ets-DNA blk 7%.
For Cc1ccc(C)c(NC(=O)CSc2cccc3cccnc23)c1 the results were Abeta yeast res inactive, TDP43 rescue 5.6µM*, FUS suppressor inactive, ERG Ets-DNA blk 7%, Mito fusion act -3% and aSyn rescue 21%.
For COc1ccc(S(=O)(=O)Nc2c(O)ccc3ccccc23)cc1OC the results were Abeta yeast res inactive, TDP43 rescue 10%, FUS suppressor inactive, ERG Ets-DNA blk 1% and aSyn rescue 5%.
